# Not all results are given here.
# aSyn UTR act: Activators working through SNCA 5'UTR binding (MLPCN). alpha-synuclein 5'UTR reporter, activators screen. AID 1814. 300,000 compounds, 7.1% hits. activity score, % (tested at 7.5 µM), hits read low; in the data active = activity score below about -60%
# * hit, by the source's call.
SMILES,aSyn UTR act
CCCCOC(=O)Nc1ccc2c(C)cc(=O)oc2c1,-145*
CCOc1ccc(NC(=O)c2cc3ccccc3cc2OC)cc1,-133*
COc1cc(-c2onc3ccc(Br)cc23)cc(OC)c1OC,66
Cc1ccc(NC(=O)c2ccco2)c([N+](=O)[O-])c1,-197*
O=C(CC(Nc1ccccc1)c1ccc(F)cc1)c1ccccc1 (stereo not given),-75*
COc1ccc(-c2csc(NC(=S)NC(=O)/C=C/c3ccco3)n2)cc1Br,91
Cc1c(C(=O)Nc2nc3ccccc3[nH]2)oc2c(Cl)cccc12,-136*
Cc1ccc(C(=O)Nc2ccc3c(c2)OCCO3)c(Cl)c1,80
COc1ccc(-c2nc(C#N)c(NCc3ccco3)o2)cc1,-182*
CC1CCCCN1C(=O)COC(=O)c1n[nH]c2ccccc12 (stereo not given),-73*
Clc1ccc(-c2ncc3ccccn23)cc1,-104*
Fc1ccccc1CSc1nnnn1-c1ccc2c(c1)OCO2,-65*
CCCCN1/C(=C/c2ccc3ccccc3[n+]2CC)Sc2ccccc21,80
Fc1cccc(NCCc2c[nH]c3ccccc23)n1,-101*
O=C(CNC(=O)c1ccccc1C(=O)O)c1ccccc1,-127*
COc1cc(/C=C/[N+](=O)[O-])ccc1OC(=O)c1cc2ccccc2oc1=O,-102*
O=C(Nc1nccs1)c1ccccc1N=Cc1ccccc1,-84*
COc1ccc(Nc2oc(-c3ccccc3F)nc2C#N)cc1,-103*
CC(=O)c1sc2nc(-c3cccs3)ccc2c1N,-272*
COc1ccc(C2/C=C\CN(C(=O)Nc3ccc(C(F)(F)F)cc3)CC(=O)N2Cc2ccc(F)cc2)cc1 (stereo not given),71
COc1ccc(NC(=O)c2oc3ccccc3c2NC(=O)C2CCCO2)cc1OC (stereo not given),-116*
COc1ccc(Nc2nc(N)nc(CSc3nccn3C)n2)cc1,-87*
CSCCC(=O)N1CCC(n2nccc2NC(=O)c2ccc3c(c2)OCO3)CC1,-84*
COc1c(C)cccc1C(=O)Nc1ccc(CN2CCOCC2)cc1,-109*
O=C(N/N=C/C=C\c1ccccc1[N+](=O)[O-])c1cc(-c2ccc3ccccc3c2)n[nH]1,-88*
SMILES,aSyn UTR act
N#Cc1ccccc1NC(=O)COC(=O)c1ccc2c(c1)OCCO2,-130*
COc1ccccc1C(=O)NC1CCCCCCC1,-71*
COc1ccc(Nc2ccc([N+](=O)[O-])cn2)cc1,-120*
COc1ccc(/C=C/C(=O)Nc2cccc(C(C)=O)c2)cc1,-95*
CCN(CC)c1ccc(/C=N/Nc2ccccc2)c(O)c1,-62*
Nc1ccc2oc3ncccc3c(=O)c2c1,-98*
Cc1ccc(NC(=O)C(C)N=C2NS(=O)(=O)c3ccccc32)cc1F (stereo not given),-96*
COc1ccc(-n2ncc3c(N4CCCCC4)ncnc32)cc1,101
Cc1ccc(O)c(N=NC2=C(O)CC(C)(C)CC2=O)c1,65
Cc1nnc(NC(=O)c2ccc3ccccc3c2)s1,-145*
COc1ccc(C2CC2C(=O)c2ccccn2)cc1 (stereo not given),-73*
CCCn1cc(NC(=O)c2cc(-c3ccccc3)on2)cn1,-134*
COc1ccc(-c2cc3nc4n(c(=O)c3s2)CCC4)cc1,59
CC1=CC2=NC(=O)/C(=C\c3cccn3CCOc3ccc(C)c(C)c3)C(=N)N2O1,-95*
CC(=O)N/C(N)=N/c1nc(=O)c2ccccc2s1,-99*
Nc1ccccc1-c1nnc(-c2ccc(-c3ccccc3)cc2)o1,-192*
O=C(N/N=C/c1ccc(Br)s1)c1ccccn1,-96*
Cc1cc2nn(-c3cccc4ccccc34)nc2cc1N,-180*
CCOC(=O)c1oc2nc3c(cc2c1N)CCCC3,-107*
Cc1cc(C)c2nc(N3CCCC(C(=O)NCCCN4CCOCC4)C3)sc2c1 (stereo not given),-77*
CCCN(CC(=O)Nc1cc(Cl)ccc1Cl)C(=O)/C=C/c1ccco1,-68*
COc1ccc(N2CCN(c3ncccn3)CC2)cc1,-130*
COCCNc1oc(-c2ccc(C)cc2)nc1C#N,-107*
O=[N+]([O-])c1cc([N+](=O)[O-])c2cc3ccccc3nc2c1,-176*
COc1ccc(/C=C/C(=O)NC2CCCCCCC2)cc1S(=O)(=O)N1CCOCC1,-112*
SMILES,aSyn UTR act
COCCNC(=S)NC(=O)c1ccc(C(C)(C)C)cc1,-91*
Cc1ccc2oc(-c3cccc(NC(=O)c4ccccn4)c3)nc2c1,-96*
CCN(CC)S(=O)(=O)c1cc([N+](=O)[O-])ccc1NNC(=O)Nc1ccc(Cl)c(Cl)c1,58
CCCCOc1ccc(C(=O)NNC(=S)NC(=O)CC)cc1,85
Cn1c(=O)oc2cc(S(=O)(=O)N3CCCC(C(=O)NC4CCCc5ccccc54)C3)ccc21 (stereo not given),63
Cc1cccc(CSc2cccc3cccnc23)c1,-103*
O=c1c(-c2ccc(O)cc2)coc2cc(O)ccc12,-93*
CN(C)c1ccc(/C=N/NC(=O)c2ccnn2C)cc1,-110*
Cn1cc(/C=C2\SC(=O)N(c3ccccc3)C2=O)c2ccccc21,-217*
Cn1c2ccccc2c(=O)c2cc(C#Cc3ccc(N)cc3)ccc21,-89*
Cn1c(/C=C/c2cccc([N+](=O)[O-])c2)c([N+](=O)[O-])c(=O)n(C)c1=O,-194*
CCn1c(C)cc(C=C2C(=O)c3ccccc3C2=O)c1C,-92*
FC(F)(F)c1cccc(N2Cc3ccccc3C2)c1,-72*
O=C1NC(c2ccccc2Br)=N/C1=C\c1ccco1,-165*
N#Cc1nc(-c2cccc3ccccc23)oc1NCCN1CCCCC1,-63*
O=c1c(-c2ccc(F)cc2)coc2cc(O)ccc12,-94*
COc1ccc(/C=N/Nc2nc3ccccc3[nH]2)c(OC)c1OC,-109*
Fc1cccc(Cl)c1/C=N/Nc1ccccn1,-235*
COc1cc2c(cc1NC(=O)COC(=O)C1CC(=O)N(Cc3ccco3)C1)oc1ccccc12 (stereo not given),-145*
COc1ccc(NC(=O)CSc2nccn2Cc2ccco2)cc1,-96*
CCCc1ccc2oc(C(=O)N(C)Cc3ccn[nH]3)c(C)c2c1,-85*
COc1ccc(OCc2nc(N)nc(Nc3ccc(C)cc3)n2)cc1,-69*
CCn1ccc(C(=O)Nc2ccccc2SC)n1,-175*
COc1cc(/C=C2\C=CC(=O)O2)cc(OC)c1,-65*
CC(C)(C)c1ccc(OCc2ccc(C(=O)NCc3cccnc3)o2)cc1,-133*
SMILES,aSyn UTR act
Cc1cc(C(=O)CSc2ncccn2)c(C)n1-c1cccc(F)c1,-84*
Fc1cccc(F)c1/C=N/Nc1ccccn1,-230*
Oc1sc(C=Nc2ccc(F)cc2)c2ccccc12,-227*
CC(/C=N/NC(=O)CN1CCN(Cc2ccc(Cl)cc2)CC1)=C\c1ccco1,-87*
COc1ccc(CC(=O)N(C)Cc2ccc(Cl)cc2)cc1S(=O)(=O)N1CCOCC1,-115*
O=C(CCl)NN1C(=O)NC2(CCCCC2)C1=O,-76*
CCOc1cc(/C=C/C(=O)c2ccc(O)cc2)ccc1OCC(=O)N(C)C,-94*
CCCCN(Cc1ccccc1)c1ncnc2nc[nH]c12,-63*
O=C(Nc1ccc2c(c1)C(=O)OC2)c1ccc(Cl)cc1Cl,-75*
CSCC[C@@H](C(=O)Nc1ccc2c(c1)OCCO2)N1Cc2ccccc2C1=O,-85*
O=C(Nc1ccc2c(c1)OCCO2)c1ccc(Br)o1,-114*
COc1ccc(C2=NN(c3nc(-c4ccc(CNC(C)=O)cc4)cs3)C(c3ccco3)C2)cc1 (stereo not given),-78*
O=c1[nH]c(-c2ccc(O)cc2)nc2scc(-c3cccs3)c12,-138*
Cc1ccc(C(=O)N/N=C\c2sccc2C)cn1,-75*
O=C(NCCC1CCCCN1S(=O)(=O)c1cccs1)C(=O)Nc1ccc(F)cc1 (stereo not given),-87*
Cc1ccc(NC(=O)CN(C)S(=O)(=O)c2cccs2)cc1C,-86*
